Sampled rows, rich in hits. Any-hit rate of the full collection: about 18%.
RORgamma inh: blocks mouse ROR gamma transcriptional activity. Potency, µM (highest dose often 53.6 µM), without a hit: at the top dose activity change, negative = inhibition, hits mostly inhibitors. Drosophila S2 Gal4-RORgamma UAS-luciferase reporter, 20 h. 310,000 compounds, 5.4% hits. P51450; also: potency is read from the fitted curve at half-maximal effect; nearly all actives have a fitted effect of over 60% in size
Target sequence (P51450 whole entry, looked up, the tested form may be a part): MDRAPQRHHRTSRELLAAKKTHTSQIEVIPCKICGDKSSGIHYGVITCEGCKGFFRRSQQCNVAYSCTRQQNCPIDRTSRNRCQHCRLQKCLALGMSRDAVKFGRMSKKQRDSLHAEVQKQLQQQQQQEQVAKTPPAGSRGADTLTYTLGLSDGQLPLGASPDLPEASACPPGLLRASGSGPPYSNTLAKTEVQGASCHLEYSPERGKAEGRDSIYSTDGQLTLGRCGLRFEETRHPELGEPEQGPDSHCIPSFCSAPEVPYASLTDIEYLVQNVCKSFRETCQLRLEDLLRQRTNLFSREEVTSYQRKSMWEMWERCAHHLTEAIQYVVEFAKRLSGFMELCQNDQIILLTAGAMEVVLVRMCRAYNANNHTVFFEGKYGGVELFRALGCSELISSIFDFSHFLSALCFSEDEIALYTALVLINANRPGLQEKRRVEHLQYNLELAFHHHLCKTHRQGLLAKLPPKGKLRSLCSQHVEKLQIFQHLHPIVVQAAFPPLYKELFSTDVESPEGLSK
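Stably transfected Drosophila Schneider cells are the test system, with ROR gamma fused to Gal4 and luciferase under UAS control; luminescence is read after 20 hr of 700 uM copper sulfate induction at ambient temperature.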
Gal4-VP16 FLuc: inhibits Gal4-VP16 luciferase reporter, ROR gamma counter-screen. Drosophila S2 Gal4-VP16 UAS-luciferase, luminescence, 20 h. Potency, µM (highest dose often 53.6 µM), for inactives: at the top dose activity, negative = inhibition, actives largely listed as inhibitors. 310,000 compounds, 3.5% hits;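 also: Gal4-VP16 expression switched on by copper sulfate through the metallothionein promoter; potency is read from the fitted curve at half-maximal effect; nearly all actives have a fitted effect of over 50% in size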
LDHA inh: blocks human lactate dehydrogenase A; 480,000 compounds, 0.15% hits; purified LDHA, NADH/diaphorase-resazurin fluorescence; active compounds read low; activity change, % (values are at about 110 or 230 µM); AID 1347041; in the data active = activity change below about -30%; inconclusive = mostly about -25% to -30%;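 also: plate controls were DMSO wells for no effect and wells without enzyme for full effect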
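Remaining NADH was detected by diaphorase (0.133 mg/mL) converting 37 µM resazurin to fluorescent resorufin, read at 0 and 20 minutes. The preceding 5-minute room-temperature reaction used 2 nM LDHA, 0.2 mM sodium pyruvate and 0.06 mM NADH at pH 7.4.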
DT40 TDP1 no CPT: qHTS for Inhibitors of human tyrosyl-DNA phosphodiesterase 1 (TDP1): qHTS in cells in absence of CPT; DT40 Tdp1-/- hTDP1 cells, no CPT, ATP luminescence, 48 h; Potency, µM (titrated, usually from 46.2 µM), inactives show at the top dose activity change, negative = growth inhibition, most hits filed as inhibitors; 420,000 compounds, 15% hits; AID 686978, 2013; also: potency is read from the fitted curve at half-maximal effect; nearly all actives have a fitted effect of over 55% in size
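DT40 Tdp1-/-;hTDP1 cells, no CPT (DMSO vehicle only), 400 cells/well; compounds pin-transferred; ≥48 hr, 37 °C; CellTiter-Glo 30 min RT dark, luminescence read.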
IL1B secr inh: inflammasome signaling inhibition, IL-1 beta readout | THP-1 LPS/ATP IL-1B secretion, AlphaLISA, 16 h; active compounds read low | activity change, % at 57.5 µM | 360,000 compounds, 4.7% hits | AID 743279; in the data active = activity change below about -50%; inconclusive = mostly about -30% to -49%
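THP-1 cells pretreated 1 hr with compounds (up to 57.5 uM final), then stimulated with LPS (250 ng/mL final) plus ATP (1.25 mM final); secreted IL-1B measured by AlphaLISA after 16 hr, decreased signal indicating inhibition.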
DT40 TDP1 CPT: DT40-hTDP1 cell growth loss with CPT | chicken DT40 Tdp1-/-;hTDP1 cells + 20 nM CPT, ATP luminescence, 48 h | Potency, µM (top dose mostly 46.2 µM), for inactives: at the top dose activity change, negative = growth inhibition, hits mostly inhibitors | 420,000 compounds, 12% hits | AID 686979; also: potency is read from the fitted curve at half-maximal effect; nearly all actives have a fitted effect of over 55% in size
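Chicken DT40 Tdp1-/- cells stably complemented with human TDP1 were seeded at 400 cells/well in medium containing 20 nM camptothecin, exposed to pin-transferred compounds, and grown at 37 °C for at least 48 hr. Viability was read as ATP luminescence.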
Starred values were filed as active, the others as inactive; ? = inconclusive; . = no result shown. Unless noted, calls follow the shape of the dose curve; as a rule, active = well fitted curve in the direction sought with a large enough effect; inconclusive = small, poorly fitted or top-dose-only effect, or another doubt; inactive = no such curve, though single readings can be large; an effect the other way counts as inactive or inconclusive. Unless noted, % is scaled to controls: 0 for no effect and ±100 for the full control effect.

SMILES	RORgamma inh	Gal4-VP16 FLuc	LDHA inh	DT40 TDP1 no CPT	IL1B secr inh	DT40 TDP1 CPT
Cc1ccc2oc(C(=O)NCCc3nc(-c4ccccc4)no3)cc(=O)c2c1	.	.	-4	.	.	.
CCC1c2ccsc2CCN1C(=O)C1CCN(S(=O)(=O)c2ccc(C(C)=O)cc2)CC1 (stereo not given)	.	.	14	.	.	.
Clc1cccc(-c2nc(CSc3ncn[nH]3)co2)c1	.	.	-1	.	.	.
CC(C)C(=O)Nc1nc2c(s1)C(=O)CC(C)(C)C2	.	.	-15	.	.	.
CCN(CC)S(=O)(=O)c1ccc2c(c1)nc(CCC(=O)Nc1cccc(C(F)(F)F)c1)n2CC	11%	-9%	-2	?	?	29µM*
O=S(=O)(c1ccccc1)[C@@]1(c2ccccc2)C[C@@H]2ON=C(c3cccc(Br)c3)[C@@H]2C1	.	.	2	3.7µM*	59	4.6µM*
Cc1cc(C)nc(N/N=C/C2=C(N3CCOCC3)C(=C/c3ccccc3)/CC2)n1	-11%	-20%	-5	12µM*	-23	16µM*
Cc1ccc(C)c(Cn2c(C3CC(=O)N(c4ccccc4C)C3)nc3ccccc32)c1 (stereo not given)	.	.	-6	21µM*	.	23µM*
COC(=O)c1cc(/C=C/C(=O)O)oc1C	.	.	3	.	.	.
COc1ccc(C(=O)CN2CCN(CCN3C(=O)c4cccc5cccc(c45)C3=O)CC2)cc1	.	.	-4	21µM*	-20	?
O=C1Nc2cc(C(=O)N3CCN(Cc4ccccc4)CC3)ccc2SC1N1CCOCC1 (stereo not given)	35%	23%	-4	?	-18	23µM*
Cc1ccc(F)cc1NC(=O)CSc1ncc(-c2ccc(F)cc2)o1	.	.	-1	.	.	.
Cc1ccc(-c2cnoc2NC(=O)CSc2nc(-c3ccccc3)cc(=O)[nH]2)cc1	.	.	-9	.	.	.
CN(C(=O)c1ccc(NC(=O)Cc2ccc(NC(=O)C3CCN(C(=O)C4CCCCC4)CC3)cc2)cc1)C1CC1	.	.	-14	?	-61*	?
COc1ccc(S(=O)(=O)NCCOc2ccccc2)cc1-n1cnnn1	4%	0%	0	-16%	-50*	-5%
COc1ccc(CCC(=O)NCc2nc3cccnc3n2Cc2ccc(OC)cc2)cc1	.	.	-3	-15%	.	-9%
Cc1cc(-c2nnn(CC(=O)NC(C)C)n2)ccc1F	.	.	-3	.	.	.
COc1ccc(-c2cc(C(=O)NCC(c3ccc(C)o3)N3CCN(C)CC3)no2)cc1 (stereo not given)	.	.	-18	.	.	.
CC(C)Cc1ccc(C(C)C(=O)Nc2ccc(O)cc2)cc1 (stereo not given)	?	18µM*	1	13µM*	3	23µM*
CCN(CC(=O)Nc1ccc(NC(C)=O)cc1)C(=O)c1nn(C)c(=O)c2ccccc12	.	.	10	.	.	.
COc1ccccc1CNCc1cc(Br)ccc1OC	-14%	2%	-22	16µM*	?	?
Cc1nc(N2CCCCC2C)c2c(C)c(C(=O)Nc3cccc(C(F)(F)F)c3)sc2n1 (stereo not given)	-7%	6%	-2	?	-73*	?
COc1ccc(OC)c(CNc2sc3c(c2C(=O)Nc2cc(OC)ccc2OC)CCCC3)c1	.	.	1	?	.	?
C=CCn1c(SCC(=O)c2c(N)n(CCC)c(=O)n(C)c2=O)nc2sc(CC)cc2c1=O	11%	-1%	0	5.8µM*	0	6.5µM*
Cc1ccc2oc(C(=O)N(Cc3ccc(F)cc3)C3CCS(=O)(=O)C3)cc(=O)c2c1 (stereo not given)	.	.	5	.	.	.
SMILES	RORgamma inh	Gal4-VP16 FLuc	LDHA inh	DT40 TDP1 no CPT	IL1B secr inh	DT40 TDP1 CPT
CCCCNC(=S)NCCCC	.	.	1	.	.	.
O=C(OCC(=O)N1CCCC1)c1ccc(Cl)c([N+](=O)[O-])c1	-13%	14%	1	-12%	-57*	2%
CC1CC1C(=O)NCC1CCCC(CNC(=O)C2CC2C)C1 (stereo not given)	.	.	1	.	.	.
O=C(C1=C[C@@H](c2ccc(C(F)(F)F)cc2)C[C@@H](OCc2ccc(CO)cc2)O1)N1CCN(Cc2ccc3c(c2)OCO3)CC1	-32%	?	0	21µM*	-70*	21µM*
S=c1[nH]nc(-c2ccccc2)n1/N=C/c1cccc(Br)c1	7.1µM*	7.1µM*	-7	-4%	4	-14%
COc1ccc(C2OC3=C(Nc4cc(C)c(C)cc4N3)C2=O)cc1 (stereo not given)	11%	?	-4	-1%	6	4%
CCn1c(=O)sc2cc(NS(=O)(=O)c3ccc(F)c(C)c3)ccc21	.	.	-2	10µM*	.	10µM*
CCCn1nc(S(=O)(=O)N2CCCC2)c(C(=O)OCC)c1C	.	.	-18	.	.	.
FC(F)(F)c1cc(CO[C@@H]2CCCN[C@@H]2c2ccccc2)cc(C(F)(F)F)c1	.	.	-4	13µM*	?	?
CC(C)Oc1cccc(C(=O)Nc2ccc3oc(-c4cccc(Cl)c4)nc3c2)c1	.	.	-7	16µM*	.	?
COc1ccccc1N(C)S(=O)(=O)c1ccc(C(=O)N(CC(N)=O)C(C)C)cc1	-4%	0%	-8	?	16	14%
CC(C)C(=O)Nc1ccc(C(=O)CN2C(=O)NC3(CCOc4ccccc43)C2=O)cc1 (stereo not given)	.	.	-13	?	3	?
CCCN1CCN(c2cc3c(cc2F)c(=O)c(S(=O)(=O)c2ccc(CC)cc2)cn3CC)CC1	.	.	-1	21µM*	.	?
N#Cc1ccc(N2CCc3ccccc3C2)c([N+](=O)[O-])c1	39%	-2%	2	23µM*	-28	-13%
C=C(C)CC(NC(C)=O)(C(=O)OCC)C(=O)OCC	.	.	-10	.	.	.
COc1ccc(CCN2CCCC(CN(C)Cc3cccc(OC)c3)C2)cc1 (stereo not given)	0%	2%	-1	?	-15	?
Cn1c(=O)c2[nH]c(CN3CCN(c4ccccc4F)CC3)nc2n(C)c1=O	.	.	6	.	.	.
CC(C)c1ccc(CN2CCN(C(=O)CCl)CC2)cc1	5%	-2%	-6	0.73µM*	-100*	1.2µM*

Screens from PubChem BioAssay.
